High-throughput results: PubChem, several laboratories
BoNT-A LC inh2: BoNT A light chain protease inhibition; multiplex microsphere protease substrate cleavage, flow cytometry; inhibition, % at 10 µM; 360,000 compounds, 0.17% hits; note: plate controls were buffer without enzyme for full effect and enzyme alone for no effect
Autofluor counter: compound fluorescence in toxin protease inhibitor counterscreen; compound autofluorescence counterscreen, microsphere flow cytometry; active compounds read high; 360,000 compounds, 3.1% hits; fluorescence intensity (no concentration beside the values); in the data active = fluorescence intensity above about 16000; inconclusive = no clear call, values can overlap the other calls
Anthrax LF prot: inhibitors of Bacillus anthracis lethal factor protease; multiplex microsphere protease cleavage assay, LF; inhibition, % at 10 µM; 360,000 compounds, 0.12% hits; note: plate controls were buffer without enzyme for full effect and enzyme alone for no effect
BoNT-F LC inh: inhibitors of Botulinum neurotoxin F light chain protease; AID 588497; Multiplex microsphere protease cleavage assay, flow cytometry; inhibition, % at 10 µM; 360,000 compounds, 0.22% hits; in the data active = inhibition above about 35%, passing the limit was not always enough; inconclusive = no clear call, values can overlap the other calls; note: plate controls were buffer without enzyme for full effect and enzyme alone for no effect
MazEF act: activators of E. coli MazEF toxin-antitoxin RNase. P0AE70. FAM/BHQ RNA-DNA oligo cleavage fluorescence, 5 h. activation, % at 20 µM. 350,000 compounds, 0.32% hits; in the data active = activation above about 50%
Target sequence (P0AE70 whole entry, looked up): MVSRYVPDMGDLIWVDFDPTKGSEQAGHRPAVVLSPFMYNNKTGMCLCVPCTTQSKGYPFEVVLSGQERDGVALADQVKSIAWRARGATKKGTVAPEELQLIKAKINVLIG
BoNT-A LC CP1: blocks botulinum neurotoxin A light chain protease; inhibition, % at 10 µM; 720 compounds, 3% hits; shares compounds with BoNT-F LC inh; AID 602139; multiplex microsphere protease assay, flow cytometry; in the data active = inhibition above about 32%
BoNT-F LC CP1: BoNT/F light chain protease inhibition. shares compounds with BoNT-F LC inh. multiplex microsphere protease cleavage assay, flow cytometry. inhibition, % at 10 µM. 720 tested, under 10 active; call rule not given here
Anthrax LF CP1: blocks anthrax lethal factor protease | AID 602142 | multiplex microsphere protease cleavage assay, LF | shares compounds with BoNT-F LC inh | inhibition, % at 10 µM | 720 tested, under 10 active; call rule not given here
Active calls of the source: *; ? = inconclusive; . = not tested or not shown. Sampled rows, rich in hits. Any-hit rate of the full collection: about 3.7%. Cut-off read from the data, not from the text of the source, unless noted: active = inhibition above about 30%; inconclusive = no clear call, values can overlap the other calls; inactive = below that.

SMILES | BoNT-A LC inh2 | Autofluor counter | Anthrax LF prot | BoNT-F LC inh | MazEF act | BoNT-A LC CP1 | BoNT-F LC CP1 | Anthrax LF CP1
Cn1cc(CC(=O)NCCCN2CCCC2)c2ccccc21 | 4 | 3978 | 8 | 36* | -4 | 1 | -2 | 0
N#C/C(=C/c1ccc(-c2ccc([N+](=O)[O-])cc2)o1)C(=O)Nc1nc(-c2cccs2)cs1 | 0 | 3111 | -6 | 0 | -2 | . | . | .
N#Cc1c(N)nc(SCC(=O)C23CC4CC(CC(C4)C2)C3)c(C#N)c1-c1ccc(Cl)cc1 | 0 | 2861 | 1 | -1 | -9 | . | . | .
Clc1ccccc1N1CCN(Cc2ccco2)CC1 | 2 | 3623 | 17 | 50* | 4 | -1 | -3 | -2
Cc1cc(C)nc(SCc2ccc(Cl)cc2)n1 | 2 | 3562 | 32* | -12 | -11 | 0 | -3 | 2
O=C1C2C3C=CC(CC3)C2C(=O)N1c1ccc(Cl)cc1Cl (centres undefined) | 3 | 4588 | 3 | 60* | 11 | -1 | -6 | -1
Cc1cc(C)c2cc(C(c3nnnn3C3CCCC3)N3CCOCC3)c(=O)[nH]c2c1 (centres undefined) | 1 | 9576 | -7 | 8 | 12 | 1 | -4 | 2
Cc1nnc(N(C(=O)c2cnccn2)c2ccccc2)s1 | 0 | 3628 | -5 | 33 | -6 | 0 | -1 | 2
COc1ccc(S(=O)(=O)NCC2CCCO2)cc1Cl (centres undefined) | -1 | 2925 | -12 | 35* | 10 | -1 | -4 | -2
O=C1CC(=O)C(n2cncn2)C(c2ccc(Cl)cc2)C1 (centres undefined) | 5 | 14844 | 0 | 7 | -7 | . | . | .
Cn1nc(N)c2c(-c3ccccc3)c(C#N)c(N)nc21 | -1 | 2086 | 0 | -19 | -3 | . | . | .
Cc1cc(C)c2cc(CN(CCN3CCCC3)C(=O)Nc3ccc(F)cc3)c(=O)[nH]c2c1 | 3 | 10627 | 6 | 62* | -10 | -5 | -11 | -2
NS(=O)(=O)c1cccc(NC(=O)CC(NC(=O)c2ccccc2Cl)c2ccccc2)c1 (centres undefined) | -2 | 3427 | 9 | 35* | 0 | 1 | -4 | -1
COc1ccc(S(=O)(=O)N2CCN(C)CC2)cc1 | 3 | 3909 | -5 | 74* | 8 | -1 | 0 | -3
CCc1nc2ccc(C(=O)N3CCN(C(=O)c4ccco4)CC3)cn2c1N(C)Cc1nccn1C | 0 | 3571 | -5 | 2 | . | . | . | .
CC(C)(C)c1cc(C(=O)CCN2CCOCC2)cc(C(C)(C)C)c1O | -3 | 3215 | 18 | 5 | 5 | 1 | -3 | -4
COc1ccccc1Cn1c(=S)[nH]c2ccc(Br)cc2c1=O | 2 | 3774 | 31* | -3 | 6 | -1 | -4 | -1
CCOC(=O)CCCCC(=O)c1[nH]c(=O)[nH]c1CSCCO | 8 | 5536 | 3 | 64* | -9 | 1 | -3 | -5
CN(C)C(=O)CSc1nnc(Cc2ccccc2)n1Cc1ccco1 | 1 | 8265 | 0 | 2 | -3 | . | . | .
COc1ccc2nc(C)cc(NCc3ccc(F)cc3)c2c1 | 16 | 84261* | 14 | 134* | -137 | -11 | 74* | 7
CCCCn1c(N)c(N(CCOC)C(=O)c2cccc(S(=O)(=O)N(CC)c3ccccc3)c2)c(=O)[nH]c1=O | 2 | ? | 0 | -2 | -7 | . | . | .
CC(C)c1cccc(-c2csc(C(O)c3cccc(Cl)c3)n2)c1 (centres undefined) | 0 | 3561 | 6 | 4 | . | . | . | .
COc1c(C)cc(S(=O)(=O)N2CCOCC2)c(C)c1C | 0 | 3950 | -2 | -2 | -12 | . | . | .
NC(=S)N=Nc1c(O)cc(O)c2[nH]c(=O)ccc12 | -1 | 3847 | -9 | -13 | 9 | . | . | .
CN(CC(=O)Nc1ccc(F)cc1)C(=O)COC(=O)Cc1cccs1 | 4 | ? | -1 | 40* | 10 | 1 | -1 | -2
SMILES | BoNT-A LC inh2 | Autofluor counter | Anthrax LF prot | BoNT-F LC inh | MazEF act | BoNT-A LC CP1 | BoNT-F LC CP1 | Anthrax LF CP1
O=C1/C(=C/c2cccs2)N=C(c2cccs2)N1Nc1ccccc1 | 11 | 3520 | 13 | 0 | 7 | . | . | .
COc1cc(-c2coc3c(C(=O)NCc4ccc(C(F)(F)F)cc4)cccc23)ccc1O | -1 | 3649 | -12 | -14 | . | . | . | .
Cc1ccc(C(=O)N2CCN(S(=O)(=O)c3ccc(C(C)C)cc3)CC2)s1 | 2 | ? | 1 | 5 | 1 | . | . | .
CCCC(CCC)c1nc2ccncc2[nH]1 | 3 | 2311 | 0 | 41* | -18 | 2 | 2 | 2
CCOC(=O)c1ccc(N/C=C\C(=O)c2cccc(OC)c2)cc1 | 0 | 2027 | -3 | -7 | -12 | . | . | .
COc1ccc(-c2cc(-c3cccs3)nc3sc(C#N)c(N)c23)cc1 | 40* | 2358 | 16 | 8 | -11 | 12 | -1 | 2
O=C(CN(C(=O)CNS(=O)(=O)c1ccc(F)cc1)c1ccccc1F)NCc1ccco1 | -2 | 2961 | -4 | 35* | 9 | 1 | 0 | 2
c1ccc(-c2cnnc3ccccc23)cc1 | 0 | 3554 | 5 | -9 | 1 | . | . | .
CCOc1ccc(NC(=O)CSc2nnc(-c3ccccn3)n2N)cc1 | 1 | 16005 | -4 | -1 | 3 | . | . | .
O=C1/C(=C/c2cccc(O)c2)SC(=S)N1CC1CCCO1 (centres undefined) | 0 | 4226 | 3 | -7 | 10 | . | . | .
COc1ccccc1-c1ccc(SCc2ccccc2)nn1 | 32* | 4296 | 25 | 6 | 1 | 6 | -12 | 2
C[C@H]1CN([C@@H](C)CO)C(=O)CCCn2nncc2CO[C@H]1CN(C)S(=O)(=O)c1ccc(Oc2ccccc2)nc1 | 0 | 3429 | -2 | -7 | 0 | . | . | .
Oc1[nH]c(N=C2N=c3ccccc3=N2)c2ccccc12 | 13 | 3598 | -4 | 111* | 56* | 7 | 32* | 9
CC(C)(O)P(C)(=O)c1ccccc1 (centres undefined) | 0 | 3274 | -9 | -10 | 2 | . | . | .
Cc1cccc(C(C)(C)C)c1OCCOCCN1CCCC1 | 4 | 2192 | 0 | 38* | -4 | 1 | -2 | -2
CCOc1ccc(-n2c(SCc3nc(-c4cccs4)no3)nnc2-c2ccncc2)cc1 | 5 | 4628 | -1 | 33 | -1 | . | . | .
CCOc1ccccc1NC(=O)c1ccc(S(=O)(=O)N(C)C)cc1 | 0 | ? | 39* | 4 | 2 | 0 | -4 | -1
O=C(NCc1ccccc1C(F)(F)F)C1CC(O)CN1C(=O)Nc1ccccc1 (centres undefined) | -3 | 3754 | 5 | ? | 4 | . | . | .
CC(C)n1c(NCc2ccccc2O)nc2ccccc21 | -1 | 3793 | 1 | 49* | 12 | 0 | -3 | -1
Cc1nc(N2CCN(C(c3ccccc3)c3ccccc3)CC2)[nH]c(=O)c1C | 3 | 3825 | 3 | 35* | 1 | -1 | 0 | 3
